Only some compounds are listed: those with a hit (about 9.2% of all), similar ones and a draw of the others.
FLuc counter: counter-screen for miR-21 project: firefly luciferase inhibitors or activators; AID 588342; Potency, µM (top dose mostly 57.5 µM), without a hit: at the top dose activity change, negative = inhibition, most hits filed as inhibitors; purified FLuc, Km substrates, luminescence inhibition; 360,000 compounds, 6.9% hits;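 note: plate controls were vehicle for no effect and reference inhibitor for full effect; nearly all actives have a fitted effect of over 55% in size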
Target sequence (P08659 whole entry, looked up): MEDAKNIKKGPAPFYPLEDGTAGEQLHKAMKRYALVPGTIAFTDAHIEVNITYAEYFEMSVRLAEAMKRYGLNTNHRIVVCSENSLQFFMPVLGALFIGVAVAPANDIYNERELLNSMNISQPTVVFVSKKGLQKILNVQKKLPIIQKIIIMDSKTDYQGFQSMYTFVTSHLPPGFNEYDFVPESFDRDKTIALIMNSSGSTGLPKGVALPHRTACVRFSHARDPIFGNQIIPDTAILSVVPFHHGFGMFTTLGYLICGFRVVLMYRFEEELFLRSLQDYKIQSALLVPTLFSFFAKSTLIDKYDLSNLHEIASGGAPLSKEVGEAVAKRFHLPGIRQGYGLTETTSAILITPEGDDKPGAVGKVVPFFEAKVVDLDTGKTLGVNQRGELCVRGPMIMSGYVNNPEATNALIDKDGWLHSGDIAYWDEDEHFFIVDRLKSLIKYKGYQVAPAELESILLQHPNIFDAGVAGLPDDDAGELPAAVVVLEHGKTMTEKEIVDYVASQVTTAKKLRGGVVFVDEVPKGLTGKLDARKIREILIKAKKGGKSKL
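Biochemical qHTS of compounds, final roughly 60 µM downward over six points, against 10 nM purified firefly luciferase using Km concentrations of substrates (10 uM D-luciferin, 10 uM ATP) in Tris acetate pH 7.5 buffer; luminescence output.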
SMN2 splice up: SMN2 splice variant enhancement. HEK293 SMN2-luciferase splicing reporter, luminescence, 30-36 h. Potency, µM (doses to about 46.1 µM), for inactives: at the highest dose activity change, positive = activation, most hits filed as activators. 210,000 compounds, 2.8% hits. AID 1458; note: % of control where 0% means no effect; nearly all actives have a fitted effect of over 55% in size
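qHTS luciferase splicing reporter: luminescence rises when SMN2 exon 7 is included in transfected HEK293 cells. Compound exposure lasted 30-36 h at 37C, with 4.5 mM final sodium butyrate as control, followed by a ONE-Glo read.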
Rab9 promoter act: activators of Rab9 promoter. 320,000 compounds, 2.8% hits. AID 485297. Huh7 Rab9 promoter-luciferase reporter, luminescence, 24 h. Potency, µM (highest dose often 9.22 µM), for the others: at the highest dose activation, negative = inhibition, hits mostly activators; note: % of control where 0% means no effect; nearly all actives have a fitted effect of over 60% in size
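Quantitative HTS format; Huh7 Rab9-luciferase reporter cells (1500/well) receive compound 2 h post-plating, incubate 24 h at 37 °C, then get luciferase reagent for 10 min before luminescence reading.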
ELG1 DNA repair: ELG1-dependent DNA repair inhibition; Potency, µM (titrated, usually from 46.1 µM), for the others: top-dose activity change, negative = inhibition, most hits filed as inhibitors; 330,000 compounds, 2.3% hits; HEK293T ELG1-luciferase reporter, luminescence, 16 h; DNA damage induced by 5-fluorouridine; note: % is set by controls: 0 for no effect and ±100 for the full control effect; nearly all actives have a fitted effect of over 55% in size
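Overnight (16 hr) co-exposure of 2,000 cells/well to 5-fluorouridine and compound at 37 °C preceded detection. Luciferase was quantified via ONE-Glo luminescence; loss of signal denotes inhibition.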
NPC1 promoter act: activators of NPC1 promoter | Huh7 NPC1 promoter luciferase reporter, 24 h | Potency, µM (titrated, usually from 9.22 µM), for the others: at the highest dose activation, actives largely listed as activators | 320,000 compounds, 2.4% hits; note: % of control where 0% means no effect; nearly all actives have a fitted effect of over 60% in size
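Stable NPC1-promoter luciferase Huh7 line; cpd (DMSO) 24 h, 37 °C, 5% CO2; Amplite luciferase reagent 10 min RT; luminescence readout. qHTS format.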
ELG1 genotox: genotoxicity induction in ELG1-luciferase HEK293T cells; 330,000 compounds, 1.3% hits; Potency, µM (titrated, usually from 46 µM), without a hit: at the top dose activity change, positive = activation, most hits filed as activators; HEK293T ELG1-luciferase reporter, luminescence, 16 h; AID 504466; note: % of control where 0% means no effect; nearly all actives have a fitted effect of over 60% in size
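16 hr compound incubation (37 °C, 5% CO2) of HEK293T cells carrying luciferase-tagged ELG1; luciferase then measured by ONE-Glo luminescence after 30 min at RT.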
An asterisk follows results filed as active; [ ] = dose if it differs, or a comment. Calls come from the whole dose curve; as a rule, active = well fitted curve in the direction sought with a large enough effect; inconclusive = small, poorly fitted or top-dose-only effect, or another doubt; inactive = no such curve, though single readings can be large; an effect the other way counts as inactive or inconclusive. Potency is the fitted concentration of half-maximal effect.

Cc1oc2ccc(O)cc2c1C(=O)OC(C)C was read as FLuc counter 15µM*, SMN2 splice up -12%, Rab9 promoter act 1%, ELG1 DNA repair inconclusive, NPC1 promoter act -2% and ELG1 genotox 15%.
Screening CCN(CC)C(=O)[C@H]1C[C@H](CC(=O)NCc2ccc(OC)c(OC)c2)C(=O)N2CCc3c([nH]c4cc(-c5ccco5)ccc34)[C@]12C returned ELG1 DNA repair 23µM* and ELG1 genotox -14%.
`C/C(=N\NC(=O)c1ccc(Cl)cc1)c1cccc(NC(=O)c2cccnc2)c1` gave FLuc counter 3µM*, SMN2 splice up inconclusive, Rab9 promoter act inconclusive, ELG1 DNA repair inconclusive, NPC1 promoter act 22% and ELG1 genotox -2%.
For COc1cc(-c2noc(-c3ccccc3C(=O)NCc3ccco3)n2)cc(OC)c1OC the results were FLuc counter -2%, SMN2 splice up 30%, Rab9 promoter act -5%, ELG1 DNA repair 4.6µM*, NPC1 promoter act 0% and ELG1 genotox -20%.
Screening NC(=O)c1ccccc1OCC(=O)Nc1ccc(Cl)c(Cl)c1 returned FLuc counter 0.67µM*, Rab9 promoter act 0.35µM*, ELG1 DNA repair inconclusive, NPC1 promoter act 0.35µM* and ELG1 genotox 1.2µM*.
C/C(=N\OC(=O)c1cccc(C)c1)c1sc(-c2ccccc2)nc1C was read as FLuc counter -7%, SMN2 splice up inconclusive, Rab9 promoter act 2.8µM*, ELG1 DNA repair inconclusive, NPC1 promoter act 4µM* and ELG1 genotox 5.8µM*.
`Cc1ccc(NC(=O)CCc2nnc3ccc(N4CCC5(CC4)OCCO5)nn23)nc1` gave FLuc counter 3%, Rab9 promoter act -7%, ELG1 DNA repair 5.8µM*, NPC1 promoter act 0% and ELG1 genotox 1%.
CCc1cc2cccc(C)c2nc1SCC(=O)N1CCN(C(=O)c2ccco2)CC1 was read as FLuc counter -1%, Rab9 promoter act 11%, ELG1 DNA repair inconclusive, NPC1 promoter act -1% and ELG1 genotox -1%.
COc1cc(/C=C2\CCC(C3CCCC3)C2=O)cc(OC)c1OC (stereo unspecified) was read as FLuc counter inconclusive, Rab9 promoter act 14%, ELG1 DNA repair inconclusive, NPC1 promoter act 3% and ELG1 genotox 3%.
For CC1=NC(C)(C)Cc2cc(C)c(C)cc21 the results were FLuc counter 2%, Rab9 promoter act -3%, ELG1 DNA repair 9%, NPC1 promoter act -3% and ELG1 genotox 0%.
`O=C(O)c1ccc2ncsc2c1` gave FLuc counter inconclusive, Rab9 promoter act 3.5µM*, ELG1 DNA repair inconclusive, NPC1 promoter act inconclusive and ELG1 genotox 14%.
`CCN(Cc1ccccc1)Cc1nnnn1Cc1ccccc1` gave FLuc counter inconclusive, SMN2 splice up -12%, Rab9 promoter act -4%, ELG1 DNA repair -8%, NPC1 promoter act -5% and ELG1 genotox -3%.
Screening Cc1nn(-c2ccccc2)c(C)c1/C=N/NC(=O)c1cnccn1 returned FLuc counter inconclusive, Rab9 promoter act 9%, ELG1 DNA repair 23%, NPC1 promoter act 12% and ELG1 genotox 7%.
`O=C(NNC(=S)NC1CCCCC1)c1ccc2c(c1)OCO2` gave FLuc counter inconclusive, SMN2 splice up 5.6µM*, Rab9 promoter act 1µM*, ELG1 DNA repair inconclusive, NPC1 promoter act inconclusive and ELG1 genotox 5%.
`CCCC(=O)N1CCN(c2ccc(NC(=O)c3ccco3)cc2)CC1` gave FLuc counter 1%, SMN2 splice up -9%, Rab9 promoter act 25%, ELG1 DNA repair inconclusive, NPC1 promoter act 2% and ELG1 genotox 9%.
Screening O=C(c1ccc(CSc2nc3ccncc3[nH]2)cc1)N1CCN(c2cccc(Cl)c2)CC1 returned FLuc counter -1%, SMN2 splice up -70%, Rab9 promoter act -23%, ELG1 DNA repair 26µM*, NPC1 promoter act -18% and ELG1 genotox -4%.
Screening COc1ccc(NC(=O)c2ccco2)c2ccccc12 returned FLuc counter 4%, Rab9 promoter act -2%, ELG1 DNA repair 9%, NPC1 promoter act -1% and ELG1 genotox -3%.
`CCC1S/C(=N/C(=O)NC2CCCCC2)NC1=O` (stereo unspecified) gave FLuc counter inconclusive, SMN2 splice up 11µM*, Rab9 promoter act inconclusive, ELG1 DNA repair inconclusive, NPC1 promoter act inconclusive and ELG1 genotox inconclusive.
`NC(=O)c1c(NC(=O)CSc2nnc(Cc3ccccc3)n2Cc2ccco2)sc2c1CCC2` gave FLuc counter 4%, SMN2 splice up -47%, Rab9 promoter act -10%, ELG1 DNA repair 23µM*, NPC1 promoter act -3% and ELG1 genotox -22%.
For O=C(NC1CCCCC1)c1ccc2c(c1)OCCO2 the results were FLuc counter 13µM*, Rab9 promoter act 3.2µM*, ELG1 DNA repair inconclusive, NPC1 promoter act 1.4µM* and ELG1 genotox 21µM*.
For O=C(/C=C/c1ccc[nH]1)c1ccc(F)cc1 the results were FLuc counter 12µM*, SMN2 splice up inconclusive, Rab9 promoter act 1%, ELG1 DNA repair inconclusive, NPC1 promoter act 6% and ELG1 genotox inconclusive.
For CCC(=O)N1CCc2cc(Br)cc(S(=O)(=O)CCC(=O)NCc3cccc(OC)c3)c21 the results were FLuc counter 0% and SMN2 splice up 3%.
Screening CC(=O)NC1C(c2nc3ccccc3s2)=C(c2ccccc2)C(=O)N1c1ccc(C)cc1 (stereo unspecified) returned FLuc counter 7%, SMN2 splice up 28%, Rab9 promoter act 10%, ELG1 DNA repair inconclusive, NPC1 promoter act -5% and ELG1 genotox 5%.
C=CCC[C@H](Cc1ccc(F)cc1)C(=O)OC[C@@H](Cc1c[nH]c2ccccc12)NC(=O)[C@H](CC=C)CC(=O)N(CCO)Cc1ccccc1 was read as ELG1 DNA repair 16µM* and ELG1 genotox -13%.
Screening CC(OC(=O)c1cc(=O)[nH]c2ccccc12)C(=O)NC1CCCC1 (stereo unspecified) returned FLuc counter 7%, Rab9 promoter act 2%, ELG1 DNA repair 19%, NPC1 promoter act -2% and ELG1 genotox 5%.
`COc1ccc(CNC(=O)CSc2nnc(NC(=O)c3ccccc3F)s2)cc1` gave FLuc counter 11µM*, Rab9 promoter act 2.2µM*, ELG1 DNA repair inconclusive, NPC1 promoter act 3.2µM* and ELG1 genotox inconclusive.

Screening data: PubChem BioAssay, National Center for Advancing Translational Sciences (NCATS)
